# Rab9 promoter act: qHTS Assay for Rab9 Promoter Activators. Huh7 Rab9 promoter-luciferase reporter, luminescence, 24 h. Potency, µM (top dose mostly 9.22 µM), for inactives: at the highest dose activation, negative = inhibition, actives largely listed as activators. AID 485297, 2010. actives 2.8% (n = 320,000); further: % of control where 0% means no effect; nearly all actives have a fitted effect of over 60% in size
#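 Luminescence read-out: Huh7 cells stably expressing Rab9-luciferase, treated 24 h with compound at 37 °C, then lysed with luciferase reagent for 10 min at ambient before reading.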
# NPC1 prom act: qHTS Assay for NPC1 Promoter Activators | Huh7 NPC1 promoter luciferase reporter, 24 h | actives 2.4% (n = 320,000) | Potency, µM (highest dose often 9.22 µM), for inactives: top-dose activation, most hits filed as activators | AID 485313, 2010; further: % of control where 0% means no effect; nearly all actives have a fitted effect of over 60% in size
#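 Readout is luciferase luminescence, reflecting NPC1 promoter activation in stably transfected Huh7 cells after 24 h compound exposure at 37 °C in reduced-serum medium with 10% FBS.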
# SMN2 splice enh: qHTS Assay for Enhancers of SMN2 Splice Variant Expression. HEK293 SMN2-luciferase splicing reporter, luminescence, 30-36 h. Potency, µM (top dose mostly 46.1 µM), for the others: top-dose activity change, positive = activation, actives largely listed as activators. actives 2.8% (n = 210,000). AID 1458, 2008; further: % of control where 0% means no effect; nearly all actives have a fitted effect of over 55% in size
#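 qHTS luciferase splicing reporter: luminescence rises when SMN2 exon 7 is included in transfected HEK293 cells. Compound exposure lasted 30-36 h at 37C, with 4.5 mM final sodium butyrate as control, followed by a ONE-Glo read.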
# FLuc modulator: qHTS profiling assay for firefly luciferase inhibitor/activator using purifed enzyme and Km concentrations of substrates (counterscreen for miR-21 project) | purified FLuc, Km substrates, luminescence inhibition | actives 6.9% (n = 360,000) | Luciferin 4-monooxygenase (Photinus pyralis), P08659 | AID 588342, 2011 | Potency, µM (doses to about 57.5 µM), without a hit: at the top dose activity change, negative = inhibition, most hits filed as inhibitors;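 further: plate controls were vehicle for no effect and reference inhibitor for full effect; nearly all actives have a fitted effect of over 55% in size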
# Target sequence (P08659 whole entry, looked up): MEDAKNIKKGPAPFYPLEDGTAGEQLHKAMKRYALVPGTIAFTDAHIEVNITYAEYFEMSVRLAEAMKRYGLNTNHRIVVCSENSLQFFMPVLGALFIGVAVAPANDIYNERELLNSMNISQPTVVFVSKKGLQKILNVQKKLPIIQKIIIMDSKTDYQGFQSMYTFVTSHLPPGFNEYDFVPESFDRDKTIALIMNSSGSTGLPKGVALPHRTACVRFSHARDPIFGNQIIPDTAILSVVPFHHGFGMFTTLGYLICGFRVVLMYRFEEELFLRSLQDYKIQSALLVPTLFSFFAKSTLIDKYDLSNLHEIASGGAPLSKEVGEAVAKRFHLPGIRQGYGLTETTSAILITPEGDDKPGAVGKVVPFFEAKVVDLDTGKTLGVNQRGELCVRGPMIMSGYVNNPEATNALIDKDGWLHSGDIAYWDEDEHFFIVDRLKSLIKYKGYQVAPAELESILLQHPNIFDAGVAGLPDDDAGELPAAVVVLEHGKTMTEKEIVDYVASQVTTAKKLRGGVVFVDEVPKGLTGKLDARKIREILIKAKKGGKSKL
#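 Purified P. pyralis luciferase, 10 nM final, with Km-level 10 uM D-luciferin and 10 uM ATP in 50 mM Tris acetate pH 7.5, 10 mM Mg acetate, 0.01% Tween-20, 0.05% BSA; 6-point qHTS titration about 60 µM downward; luminescence read.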
# ELG1 DNA repair: qHTS screen for small molecules that inhibit ELG1-dependent DNA repair in human embryonic kidney (HEK293T) cells expressing luciferase-tagged ELG1; Potency, µM (top dose mostly 46.1 µM), without a hit: at the highest dose activity change, negative = inhibition, most hits filed as inhibitors; HEK293T ELG1-luciferase reporter, luminescence, 16 h; DNA damage induced by 5-fluorouridine; actives 2.3% (n = 330,000); further: on the % scale 0 is the no-effect control and ±100 the full control effect; nearly all actives have a fitted effect of over 55% in size
#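 HEK293T cells expressing luciferase-tagged ELG1 (2,000/well) received 5-Fluorouridine plus compound or DMSO for 16 hr at 37 °C. Luciferase was read by ONE-Glo luminescence after 30 min at room temperature.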
# ELG1 genotoxic: qHTS screen for small molecules that induce genotoxicity in human embryonic kidney (HEK293T) cells expressing luciferase-tagged ELG1; actives 1.3% (n = 330,000); Potency, µM (titrated, usually from 46 µM), for inactives: at the highest dose activity change, positive = activation, usual class: activators; HEK293T ELG1-luciferase reporter, luminescence, 16 h; AID 504466, 2011; further: % of control where 0% means no effect; nearly all actives have a fitted effect of over 60% in size
#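 Cells (2,000/well) expressing the ELG1-luciferase fusion are dosed by pin tool and kept 16 hr at 37 °C, 5% CO2. Signal comes from ONE-Glo luciferase reagent after 30 min at room temperature.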
# * = called active by the depositor; ? = inconclusive; / = no result given; [ ] = another dose, or the depositor's remark. The list is not random: actives were taken first. Their share in the collection is about 9.3%. The call rests on the fitted dose curve; in most records, active means well fitted curve in the direction sought with a large enough effect; inconclusive means small, poorly fitted or top-dose-only effect, or another doubt; inactive means no such curve, though single readings can be large; an effect the other way counts as inactive or inconclusive. Potency means the concentration at half of the fitted maximal effect.
SMILES,Rab9 promoter act,NPC1 prom act,SMN2 splice enh,FLuc modulator,ELG1 DNA repair,ELG1 genotoxic
O=C(OCc1ccc(F)cc1)c1cc(=O)c2ccccc2o1,1%,-4%,/,15µM*,1%,1%
O=[N+]([O-])c1cccc(NC(=S)N2CCc3ccccc3C2)c1,26%,?,?,?,?,12%
O=C(COc1ccc(-c2ccccc2)cc1)Nc1cccnc1,-3%,-12%,/,5.4µM*,?,17%
Cc1cc(C(=O)CSc2nc(N)cc(N)n2)c(C)n1-c1cccc(C(F)(F)F)c1,-5%,-1%,-30%,1%,-11%,-1%
COC(=O)c1ccc(/C=C/c2nc3ccccc3c(=O)[nH]2)cc1,1.1µM*,0.5µM*,/,0.67µM*,?,?
COc1ccc(-c2oc3cccnc3c2/C=C/c2ccc(OC)c(OC)c2)cc1,3%,2%,/,7.6µM*,?,2%
COc1ccc(-c2csc(NC3=NCCCCC3)n2)cc1,?,?,-4%[1.84 µM],12µM*,?,25%
CC(=O)c1cccc(NC(=O)CCn2c(=S)oc3ccccc32)c1,-2%,-1%,/,-1%,4%,4%
CN1CCN(CCOc2ccc(-c3ccccc3)cc2)CC1,0%,3%,/,?,?,21%
Cc1c(OCC(=O)N(C)C)ccc2c3c(c(=O)oc12)CCCCC3,1%,4%,1%,-8%,-7%,3%
O=C(CNc1ccc2ccccc2c1)N/N=C/c1cc2ccccc2nc1Cl,-3%,7%,-17%,15µM*,-20%,-2%
O=C1[C@@H]2Cc3c([nH]c4ccccc34)[C@@H](c3ccccc3)N2C(=O)[C@@H]2Cc3c([nH]c4ccccc34)[C@@H](c3ccccc3)N12,-10%,-8%,?,3%,18%,13%
Cc1cc2cc(CCNC(=O)C(=O)c3c[nH]c4ccccc34)c(=O)[nH]c2cc1C,-11%,1%,-11%,6%,-19%,-9%
O=C(CNc1cccc2ccccc12)N/N=C/c1ccc(C(=O)O)cc1,10%,2%,-5%,-18%,9%,0%
CN(C)CCC[C@@]1(c2ccc(F)cc2)OCc2cc(C#N)ccc21,/,/,-5%,/,/,/
CC1=C(C(=O)Nc2cccnc2)C(c2ccc(C)cc2)n2nc(SCc3ccccc3F)nc2N1 (configuration not stated),/,/,-9%,-1%,/,/
COc1ccc(C(CNC(=O)Cc2ccc(Cl)cc2)N2CCOCC2)cc1 (configuration not stated),/,/,/,4%,/,/
O=C(NC1CCCC1)c1ccc2nc(-c3ccco3)c(-c3ccco3)nc2c1,7%,0%,/,13µM*,?,-4%
COc1cc(OC)cc(-c2ncc3ccccn23)c1,4%,1%,-6%,17µM*,-4%,4%
O=C(COc1coc(CN2CCN(c3ccc(F)cc3)CC2)cc1=O)NCC1CCCO1 (configuration not stated),0%,-5%,/,-1%,15%,0%
O=C(CCCN1C(=O)/C(=C\c2ccco2)SC1=S)Nc1ccc2ccccc2c1,0%,4%,265%,-1%,10%,0%
CCOC(=O)c1cnc2ccc(C)cc2c1Sc1ccc(F)cc1,19%,10%,-7%,24µM*,0%,-2%
CCOC(=O)c1csc(Nc2nc3ccc(F)cc3s2)n1,23%,14%,-21%,-16%,?,1%
Cc1ccnc(NC(=O)c2ccc(Cl)s2)c1,1.6µM*,3.2µM*,/,7.6µM*,?,?
CCOc1ccc(OCCn2nnc3ccccc3c2=O)cc1,2.8µM*,3.5µM*,16µM*,13µM*,?,18µM*
Cc1nc(-c2cccc(NC(=O)Cc3ccccc3)c2)cs1,4%,-2%,3%,?,?,-1%
CN(C)S(=O)(=O)c1ccc(NC(=O)c2cc3ccccc3o2)cc1,?,?,0%,15µM*,-2%,-1%

# Screening data (PubChem)
